Bioassay records: PubChem, National Center for Advancing Translational Sciences (NCATS)
FLuc modulator – qHTS profiling assay for firefly luciferase inhibitor/activator using purifed enzyme and Km concentrations of substrates (counterscreen for miR-21 project); Potency, µM (titrated, usually from 57.5 µM), without a hit: at the top dose activity change, negative = inhibition, hits mostly inhibitors; purified FLuc, Km substrates, luminescence inhibition; Luciferin 4-monooxygenase (Photinus pyralis), P08659; 360,000 tested, 6.9% active;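 note: plate controls were vehicle for no effect and reference inhibitor for full effect; nearly all actives have a fitted effect of over 55% in size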
Target sequence (P08659 whole entry, looked up): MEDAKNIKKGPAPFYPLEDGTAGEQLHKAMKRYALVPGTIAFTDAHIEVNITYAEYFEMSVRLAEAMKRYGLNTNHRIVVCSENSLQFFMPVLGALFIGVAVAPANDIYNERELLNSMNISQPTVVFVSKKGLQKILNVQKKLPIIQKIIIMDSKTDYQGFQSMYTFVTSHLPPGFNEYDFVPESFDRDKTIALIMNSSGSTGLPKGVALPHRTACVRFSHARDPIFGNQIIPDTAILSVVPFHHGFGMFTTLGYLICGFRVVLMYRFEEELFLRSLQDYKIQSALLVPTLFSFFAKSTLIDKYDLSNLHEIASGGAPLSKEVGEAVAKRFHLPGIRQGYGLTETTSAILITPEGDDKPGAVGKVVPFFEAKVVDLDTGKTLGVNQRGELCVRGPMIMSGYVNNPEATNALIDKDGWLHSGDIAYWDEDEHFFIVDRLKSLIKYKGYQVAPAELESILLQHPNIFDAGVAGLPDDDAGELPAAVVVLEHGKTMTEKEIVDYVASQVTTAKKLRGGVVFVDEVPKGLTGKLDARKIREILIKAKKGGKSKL
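Purified P. pyralis luciferase, 10 nM final, with Km-level 10 uM D-luciferin and 10 uM ATP in 50 mM Tris acetate pH 7.5, 10 mM Mg acetate, 0.01% Tween-20, 0.05% BSA; 6-point qHTS titration about 60 µM downward; luminescence read.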
ELG1 genotox – qHTS screen for small molecules that induce genotoxicity in human embryonic kidney (HEK293T) cells expressing luciferase-tagged ELG1; HEK293T ELG1-luciferase reporter, luminescence, 16 h; Potency, µM (top dose mostly 46 µM), without a hit: top-dose activity change, positive = activation, most hits filed as activators; 330,000 tested, 1.3% active; AID 504466, 2011; note: % of control where 0% means no effect; nearly all actives have a fitted effect of over 60% in size
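Reporter readout depends on ELG1 protein level, which increases with genetic stress. After 16 hr compound exposure at 37 °C, luciferase activity was quantified using ONE-Glo.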
Rab9 promoter act – qHTS Assay for Rab9 Promoter Activators | Huh7 Rab9 promoter-luciferase reporter, luminescence, 24 h | Potency, µM (series often up to 9.22 µM), inactives show top-dose activation, negative = inhibition, usual class: activators | 320,000 tested, 2.8% active | AID 485297, 2010; note: % of control where 0% means no effect; nearly all actives have a fitted effect of over 60% in size
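Steps: seed 1500 Huh7 Rab9-luc cells per well, rest 2 h at 37 °C; add compound in DMSO; incubate 24 h; add luciferase reagent, 10 min ambient; read luminescence.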
NPC1 prom act – qHTS Assay for NPC1 Promoter Activators | Huh7 NPC1 promoter luciferase reporter, 24 h | Potency, µM (titrated, usually from 9.22 µM), for the others: at the top dose activation, most hits filed as activators | 320,000 tested, 2.4% active | AID 485313, 2010; note: % of control where 0% means no effect; nearly all actives have a fitted effect of over 60% in size
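Huh7 reporter cells (NPC1 promoter driving luciferase) are dosed with compound for 24 h at 37 °C, 5% CO2; luciferase detection reagent is then added and luminescence measured after 10 min at ambient temperature.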
SMN2 splice enh – qHTS Assay for Enhancers of SMN2 Splice Variant Expression; HEK293 SMN2-luciferase splicing reporter, luminescence, 30-36 h; Potency, µM (highest dose often 46.1 µM), inactives show at the highest dose activity change, positive = activation, actives largely listed as activators; 210,000 tested, 2.8% active; AID 1458, 2008; note: % of control where 0% means no effect; nearly all actives have a fitted effect of over 55% in size
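HEK293 cells carry an SMN2 minigene-luciferase reporter in which exon 7 inclusion puts luciferase in frame. Cells were seeded at 2000 cells/well, attached for 10-12 hours, then exposed to compounds for 30-36 hours at 37C before ONE-Glo luminescence.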
KinaseGlo FLuc – Counterscreen for Luciferase (Kinase-Glo TM) Inhibition. Luciferin 4-monooxygenase (Photuris pensylvanica), Q27757. Kinase-Glo luciferase, ATP luminescence, 8 min. Potency, µM (doses to about 38.3 µM), without a hit: at the top dose activity change, negative = inhibition, usual class: inhibitors. 200,000 tested, 0.28% active. AID 1379, 2008; note: % is set by controls: 0 for no effect and ±100 for the full control effect; nearly all actives have a fitted effect of over 60% in size
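Substrate mix (final 50 mM imidazole pH 7.2, 50 mM KCl, 7 mM MgCl2, 10 uM ATP, 0.01% Tween 20, 0.05% BSA) plus pin-tool compound, then Kinase-Glo detection mix; 8 min ambient, luminescence read.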
Starred values were filed as active, the others as inactive; ? = inconclusive; . = no result given. Sampled rows, rich in hits. Any-hit rate of the full collection: about 7.5%. Calls come from the whole dose curve; as a rule, active = well fitted curve in the direction sought with a large enough effect; inconclusive = small, poorly fitted or top-dose-only effect, or another doubt; inactive = no such curve, though single readings can be large; an effect the other way counts as inactive or inconclusive. Potency is the fitted concentration of half-maximal effect.

SMILES | FLuc modulator | ELG1 genotox | Rab9 promoter act | NPC1 prom act | SMN2 splice enh | KinaseGlo FLuc
CCOc1ccc(NC(=O)CSc2nnc(-c3ccc(C)cc3)c(-c3ccc(C)cc3)n2)cc1 | -8% | . | . | . | . | .
O=C(OCc1nnc(-c2ccccc2)o1)c1ccco1 | 24µM* | 5% | 1% | 5% | -11% | -23%
Cc1ccnc2nc(C(=O)Nc3nc4ccccc4s3)nn12 | 11µM* | ? | 2.8µM* | 1µM* | . | .
COc1cccc(CNS(=O)(=O)c2ccc(-c3cc(C(F)(F)F)on3)s2)c1 | 8% | . | . | . | . | .
CCOCc1nnc(NC(=O)C2CC(=O)N(CCc3ccc(F)cc3)C2)s1 (stereo not given) | 1% | 4% | -1% | 1% | . | .
COCCN(C(=O)COC(=O)CCC(=O)c1cccs1)c1c(N)n(Cc2ccccc2)c(=O)[nH]c1=O | 6% | 0% | 0% | 2% | . | .
COc1ccc(C2N=C(c3ccccc3)NO2)cc1OC (stereo not given) | 11µM* | ? | 20% | 20% | . | .
Cc1ccc(NC(=O)CSc2nc(=O)n(Cc3ccncc3)c3c2CCC3)c(C)c1 | 1% | -2% | 4% | 1% | . | .
Cc1ccc(OCC(=O)Nc2cccc(C(=O)OCc3cc(=O)n4nc(C)sc4n3)c2)cc1 | 9.5µM* | . | . | . | . | .
O=c1c2oc3ccccc3c2n(Cc2cccc(Cl)c2)c(=O)n1Cc1ccco1 | -8% | . | . | . | . | .
Cc1cc(N2CCOCC2)ccc1/C=C1\NC(=O)N(CC(=O)Nc2ccc(F)cc2)C1=O | ? | 13% | ? | ? | 18% | 3%
CCn1c(SCC(=O)c2ccc(Cl)cc2)nnc1-c1cccs1 | 24µM* | 5% | 16% | 0% | -7% | -2%
O=C(Nc1ccc(Oc2ccc(C(=O)O)c(C(=O)O)c2)cc1)c1cccs1 | 21µM* | 2% | -6% | -2% | . | 0%
Cc1c(NC(=O)c2cc(Br)ccc2Cl)cccc1-n1cnnn1 | . | -1% | . | . | . | .
CC(C)(C)CC(=O)Nc1nnc(SCC(=O)Nc2ccccc2F)s1 | -12% | -17% | 1% | -6% | -15% | 0%
COc1ccc(N2Cc3cccc(C(=O)Nc4ccc(C(C)C)cc4)c3C2=O)cc1 | 0.27µM* | . | . | . | ? | .
COc1ccc(OC)c(NC(=O)c2c(NCc3ccc(OC)c(OC)c3)sc3c2CCC(C)C3)c1 (stereo not given) | -1% | . | . | . | . | .
CCc1ccc(C(=O)COC(=O)[C@@H](NC(N)=O)[C@@H](C)CC)cc1 | 1.3µM* | ? | ? | 18% | -3% | -1%
Cc1ccc(/C=N\NC(=O)/C(=C\Nc2nccc(C)n2)NC(=O)c2ccccc2)cc1 | 15µM* | -3% | -2% | -4% | . | .
Cc1oc2cc3oc(=O)c(CCC(=O)NCc4ccccn4)c(C)c3cc2c1C | ? | 3% | 5% | 9% | . | .
CC(C)(C)c1ccc(C(=O)NCC(=O)N/N=C/c2ccccc2OCC(=O)O)cc1 | 17µM* | 5% | 0% | 0% | 6% | 1%
COc1ccc(/C=C2\SC(=Nc3ccccc3OC)NC2=O)cc1 | 5.4µM* | -1% | 4% | -26% | . | .
COc1cccc(/C=C/C(=O)Oc2ccc(C(=O)c3ccc(F)cc3)cc2)c1 | -10% | 2% | -4% | -2% | 10% | 0%
COc1cccc(-c2nnn(CC(=O)N3CCCCC3)n2)c1 | -19% | 12% | 30% | 12% | . | .
Cc1c2cnn(-c3ccccc3)c(=O)c2c(C)n1CC(=O)NCc1ccccc1Br | 3% | . | . | . | 8% | .
SMILES | FLuc modulator | ELG1 genotox | Rab9 promoter act | NPC1 prom act | SMN2 splice enh | KinaseGlo FLuc
N#CC(C(=O)Nc1ccccc1)=C1Nc2ccccc2N1 | 21µM* | 5% | 19% | -1% | -26% | 0%
O=C(Nc1ccc(Br)cn1)c1ccc(Br)s1 | 4.3µM* | ? | 0.79µM* | ? | . | .
Cc1cc(=O)oc2cc(OC(=O)c3ccccc3)ccc12 | 5.4µM* | -7% | 1% | -1% | 8% | -5%
O=C1CC(N2CCN(c3ccccc3)CC2)C(=O)N1c1ccc(Cl)cc1 (stereo not given) | -9% | 6% | -2% | 1% | . | .
O=[N+]([O-])c1ccc(C(O)CSC(=S)N2CCCCC2)cc1 (stereo not given) | 17µM* | 17% | 25% | 2.8µM* | . | .
O=C(NCc1ccco1)c1ccc(Oc2ccccc2)cc1 | 24µM* | ? | 16% | 14% | 0% | 0%
O=C(Cc1ccccc1)Nc1nnc2n1CCS2 | 1% | . | . | . | . | .
COc1ccc(OC(=O)c2cc(-c3ccc4c(c3)OCCO4)on2)cc1 | 7.6µM* | . | . | . | . | .
COc1ccc(/C=C2\CCc3ccccc3C2=O)cc1Cn1nc(C)cc1C | 13µM* | 19% | -2% | -10% | -29% | -3%
CC1CN=C(NC(=O)c2cccc([N+](=O)[O-])c2)S1 (stereo not given) | 2.4µM* | ? | 0.4µM* | 0.5µM* | . | .
COc1ccc(-n2nc(C(=O)Nc3ccc(C)cn3)c3c4ccccc4n(C)c3c2=O)cc1Cl | 3% | . | . | . | 8% | .
COc1cccc(/C=N/NC(=O)NC2CCCCC2)c1O | 17µM* | ? | ? | ? | . | .
CCCc1cc(=O)n2[nH]c(-c3ccccc3)cc2n1 | 17µM* | ? | 2.8µM* | 4µM* | 11µM* | -1%
CC(C)(C)c1ccc(-c2nnc(NC(=O)c3ccccc3)s2)cc1 | 1.7µM* | 3% | ? | ? | 2% | -1%
CCC(C)NC(=O)c1ccc(NC(=O)CC2SC(N3CCCC3)=NC2=O)cc1 (stereo not given) | . | 4% | 3% | -4% | . | .
